# Hits are enriched below; roughly 2.3% of the tested compounds scored in any of these assays.
# Pf Dd2 growth – P. falciparum Dd2 growth inhibition | SYBR Green, 72 h; stronger effect = lower value | activity change, % at 10 µM | 94,000 compounds, 2.3% hits | AID 1159554; in the data active means activity change below about -80%
# C diff growth – inhibitors of Clostridium difficile growth; 86,000 compounds, 0.25% hits; Clostridium difficile clinical isolate growth, OD600, 24 h; stronger effect = lower value; growth activity, negative = inhibition, % at 16 µg/mL (by protocol); AID 1259249;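 active means mean growth activity at or below -80% and every replicate also at or below -80%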;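 further: 0% = DMSO wells and -100% = levofloxacin 16 µg/mL wells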
# An asterisk follows results filed as active; / = no result given.
SMILES,Pf Dd2 growth,C diff growth
C[C@@H]1CN([C@H](C)CO)C(=O)c2cc(NC(=O)Nc3ccc4c(c3)OCO4)ccc2O[C@@H]1CN(C)S(=O)(=O)c1cccs1,7.9,3.2
O=C(C[C@@H]1CC[C@H]2[C@@H](COC[C@H](O)CN2C(=O)Cc2ccccc2)O1)NC1Cc2ccccc2C1,-5.4,36.0
C/C=C/c1ccc2c(c1)O[C@H](CN(C)CC1CC1)[C@H](C)CN([C@H](C)CO)S2(=O)=O,-20.4,3.1
C[C@@H]1CN([C@@H](C)CO)C(=O)c2cc(NC(=O)NC3CCCCC3)ccc2O[C@@H](C)CCCCO[C@H]1CN(C)CC1CCCCC1,-84.7*,/
CCCNC(=O)[C@H]1[C@H](CO)[C@H]2Cn3c(ccc(-c4ccccc4)c3=O)[C@@H]1N2C(=O)CC,6.8,5.8
COc1ccc2c3c(n(C)c2c1)[C@@H](CO)N(C(C)=O)CC31CN(C(=O)c2cnccn2)C1,8.7,0.7
CC(=O)N(C)C[C@H]1Oc2cc(C#CCC(C)C)ccc2S(=O)(=O)N([C@H](C)CO)C[C@@H]1C,2.8,-1.8
O=C(Nc1ccc(C(F)(F)F)cc1)N1[C@@H]2CNC[C@H]1C2c1ccc(-c2cccnc2)cc1 (stereo partly drawn),10.3,-3.4
C[C@@H]1CCCCO[C@H](CN(C)C(=O)Nc2ccc3c(c2)OCO3)[C@@H](C)CN([C@@H](C)CO)C(=O)c2cc(NC(=O)Cc3ccccc3)ccc2O1,-65.7,4.1
COc1ccc(S(=O)(=O)N(C)C[C@H]2OCCCC[C@H](C)Oc3ccc(NS(=O)(=O)c4ccc(Cl)cc4)cc3C(=O)N([C@H](C)CO)C[C@@H]2C)cc1,-87.2*,1.5
CCCNC(=O)Nc1ccc2c(c1)OC[C@H](C)N(Cc1cncnc1)C[C@@H](C)[C@@H](OC)CN(C)C2=O,23.0,/
C[C@@H]1CCCCO[C@@H](CN(C)S(=O)(=O)c2ccc(F)cc2)[C@H](C)CN([C@H](C)CO)C(=O)c2cc(NC(=O)Nc3cccc4ccccc34)ccc2O1,-82.0*,-4.7
N#C[C@@H]1[C@H](c2ccccc2-c2ccccc2)[C@H](CO)N1C(=O)NC1CCCCC1,1.2,-14.4
Cc1ccc(-c2ccc3c(c2)O[C@H](CN(C)Cc2ccncc2)[C@@H](C)CN([C@@H](C)CO)S3(=O)=O)cc1,-51.4,-34.9
C[C@@H]1CN([C@@H](C)CO)S(=O)(=O)c2ccc(-c3cccc(C(=O)N(C)C)c3)cc2O[C@H]1CN(C)Cc1ccc2c(c1)OCO2,-82.4*,-1.3
C[C@H]1CCCCO[C@H](CN(C)C(=O)Nc2ccc(C(F)(F)F)cc2)[C@@H](C)CN([C@@H](C)CO)C(=O)c2cc(NC(=O)Nc3ccc4c(c3)OCO4)ccc2O1,-84.6*,-4.4
C/C=C/c1ccc2c(c1)[C@H]1[C@H](CCN1C(=O)COC)[C@@H](CO)N2,55.7,-0.6
C[C@H](CO)N1C[C@H](C)[C@H](CN(C)Cc2ccc(C(=O)Nc3ccccc3N)cc2)Oc2c(NC(=O)c3cnccn3)cccc2C1=O,-86.0*,4.9
COc1cccc(-c2ccc3c(c2)O[C@H](CN(C)Cc2cncnc2)[C@H](C)CN([C@H](C)CO)S3(=O)=O)c1,10.0,-2.0
C[C@@H]1CN([C@H](C)CO)C(=O)c2cccc(NC(=O)c3nc4ccccc4s3)c2O[C@@H]1CN(C)Cc1ccc(C(=O)Nc2ccccc2N)cc1,-88.5*,/
C[C@@H]1CN([C@@H](C)CO)S(=O)(=O)c2ccc(-c3ccncc3)cc2O[C@@H]1CN(C)Cc1cccnc1,2.7,2.4
CO[C@H]1CN(C)C(=O)c2ccc(NC(=O)c3nc4ccccc4s3)cc2OC[C@H](C)N(Cc2ccncc2)C[C@@H]1C,-93.4*,/
COc1ccc(-c2ccc([C@H]3[C@H](C#N)N(C(=O)c4cccnc4)[C@H]3CO)cc2)cc1,-90.8*,-3.4
CCC(=O)N1CCC2(CC1)CN(C(=O)Nc1ccc(F)cc1)[C@H](CO)c1c2c2ccc(OC)cc2n1C,-35.5,5.1
Cc1ccc(S(=O)(=O)N(C)C[C@H]2OCCCC[C@H](C)Oc3ccc(NC(=O)Nc4ccccc4)cc3C(=O)N([C@@H](C)CO)C[C@H]2C)cc1,-91.0*,8.6
SMILES,Pf Dd2 growth,C diff growth
C[C@@H]1CN([C@H](C)CO)C(=O)c2cc(N(C)C)ccc2O[C@@H](C)CCCCO[C@@H]1CN(C)C(=O)Nc1ccc2c(c1)OCO2,-47.6,-1.5
CC(C)C#Cc1cnc2c(c1)C(=O)N([C@@H](C)CO)C[C@@H](C)[C@@H](CN(C)C(=O)c1ccccc1F)O2,-7.5,-1.5
COc1ccc(S(=O)(=O)N(C)C[C@H]2OCCCC[C@H](C)Oc3ccc(NS(=O)(=O)c4ccc(Cl)cc4)cc3C(=O)N([C@@H](C)CO)C[C@H]2C)cc1,-88.0*,0.6
COc1ccc(NC(=O)N2[C@@H]3CNC[C@H]2C3c2ccc(-c3ccccc3C)cc2)cc1 (stereo partly drawn),4.1,39.1
COc1ccc2c3c(n(C)c2c1)[C@@H](CO)N(C(=O)Nc1ccc(F)cc1)CC31CCN(C(=O)CC2CC2)CC1,-63.1,30.9
Cc1ccc(S(=O)(=O)Nc2ccc3c(c2)CC(=O)N([C@H](C)CO)C[C@@H](C)[C@H](CN(C)C(=O)NC2CCCCC2)O3)cc1,8.3,-9.9
